# Measurements taken from the supplement of paper PMC6555819.
# What was measured:
# Experiment in all cases: PBM binding z-score (relative to random genomic background probes); higher = stronger binding; sequences stand for … in GC…GCGATTGACAGCGTAGAATGAAGG
# [1] = system: FXR:RXRa (NR concentration 270 nM, RXRa partner concentration 90 nM)
# Summary of the method: (§1)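 Antibodies against each partner of ligand-free nuclear receptor dimers (one per run) detected binding on custom Agilent 4×180K protein-binding microarrays after 1 h incubation. The double-stranded probes had 34-nt variable regions carrying direct-repeat seeds, single-nucleotide variants, half-site ablations and random human genomic background sequences. Binding z-scores, from regression-normalized fluorescence, use the random background probes as reference.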
# [2] = system: LXRa:RXRa (NR concentration 270 nM, RXRa partner concentration 90 nM)
# Summary of the method: as §1
# [3] = system: LXRa homodimer (NR concentration 270 nM)
# Summary of the method: as §1
# [4] = system: LXRb:RXRa (NR concentration 270 nM, RXRa partner concentration 90 nM)
# Summary of the method: as §1
# [5] = system: LXRb homodimer (NR concentration 270 nM)
# Summary of the method: as §1
# [6] = system: PPARa:RXRa (NR concentration 270 nM, RXRa partner concentration 90 nM)
# Summary of the method: as §1
# [7] = system: PPARg:RXRa (NR concentration 180 nM, RXRa partner concentration 90 nM)
# Summary of the method: as §1
# [8] = system: PPARg:RXRa 270nM:90nM, anti-RXR (NR concentration 270 nM, RXRa partner concentration 90 nM)
# Summary of the method: as §1
# [9] = system: PPARg:RXRa 30nM:10nM, anti-RXR (NR concentration 30 nM, RXRa partner concentration 10 nM)
# Summary of the method: as §1
# [10] = system: PPARg:RXRa 90nM:30nM, anti-RXR (NR concentration 90 nM, RXRa partner concentration 30 nM)
# Summary of the method: as §1
# [11] = system: PPARg:RXRa DBDmut IVT, anti-RXR (DBD mutation: RXRa K156A/R161A, NR concentration 270 nM, RXRa partner concentration 90 nM)
# Summary of the method: as §1
# [12] = system: PPARg:RXRa IVT, anti-PPARg (NR concentration 270 nM, RXRa partner concentration 90 nM)
# Summary of the method: as §1
# [13] = system: PPARg DBDmut:RXRa IVT, anti-PPARg (DBD mutation: PPARg1 K132A/R137A, NR concentration 270 nM, RXRa partner concentration 90 nM)
# Summary of the method: as §1
# [14] = system: PPARg DBDmut IVT, anti-PPARg (DBD mutation: PPARg1 K132A/R137A, NR concentration 270 nM)
# Summary of the method: as §1
# [15] = system: PPARg homodimer (NR concentration 180 nM)
# Summary of the method: as §1
# [16] = system: PXR:RXRa (NR concentration 270 nM, RXRa partner concentration 90 nM)
# Summary of the method: as §1
# [17] = system: PXR homodimer (NR concentration 270 nM)
# Summary of the method: as §1
# [18] = system: RARa:RXR (NR concentration 270 nM, RXRa partner concentration 90 nM)
# Summary of the method: as §1
# [19] = system: RARa homodimer (NR concentration 270 nM)
# Summary of the method: as §1
# [20] = system: RARb:RXRa (NR concentration 270 nM, RXRa partner concentration 90 nM)
# Summary of the method: as §1
Sequence,PBM binding z-score [1],PBM binding z-score [2],PBM binding z-score [3],PBM binding z-score [4],PBM binding z-score [5],PBM binding z-score [6],PBM binding z-score [7],PBM binding z-score [8],PBM binding z-score [9],PBM binding z-score [10],PBM binding z-score [11],PBM binding z-score [12],PBM binding z-score [13],PBM binding z-score [14],PBM binding z-score [15],PBM binding z-score [16],PBM binding z-score [17],PBM binding z-score [18],PBM binding z-score [19],PBM binding z-score [20]
ACCGAAAGGTCGTGAGGTGAGTATACAGAAAGGC,5.42,3.86,-0.204,3.02,0.134,5.29,3.99,4.37,1.42,2.8,0.638,2.23,0.794,0.846,1.51,3.29,-0.242,4.22,0.0801,4
CCGACTGGGGCAGAAATGTTACCATACCATCCGG,-0.183,-0.371,-0.171,-0.528,-0.781,-0.385,0.729,-0.0813,-0.351,-0.433,1.57,0.993,-0.699,-1.22,-0.25,-0.347,-0.252,-0.499,-0.698,0.0353
CTACCAAAGTGAACAAGGTCGTTGATTACTATTC,0.664,0.808,0.427,1.39,0.463,1.34,0.212,0.215,0.23,-0.0383,0.74,0.473,0.238,0.295,0.64,1.76,1.48,1.47,0.789,0.821
TTTCAAAGTTCAAAGGTAACGTAAGTATCCACAC,7.1,6.88,6.41,4.86,2.71,5.69,6,6.43,3.39,5.49,0.271,2.61,1.49,1.37,3.4,5.62,4.59,6.38,1.45,4.99
CGTCAAAGTTCAACTAAGGTAACCTAAAGCACGC,7.07,6.1,4.45,4.4,2.21,5.35,5.27,5.95,2.33,4.85,0.618,2.35,0.979,1.12,5.46,6.07,4.78,5.01,2.75,5.31
CGTCCAACGTCAAAGGTCAGTGAAGAGATGACGG,2.97,3.2,0.576,2.94,0.0829,4.04,3.28,4.92,2.64,4.72,-0.294,1.63,-0.376,-0.0246,3.55,3.58,0.376,5.04,1.79,4.24
CTACCAAGGTGAAAAAGGTCGTTGATTACTATTC,1.22,1.45,0.405,1.86,-0.412,2.61,0.694,1.3,0.297,0.721,1.42,1.39,0.0289,-0.0502,0.878,2.31,1.09,2.56,0.555,2.02
TCATATACGTAATACAGGTGAAAGTCGGCATCTA,1.21,1.13,0.327,1.26,0.782,1.75,1.26,2.79,3.96,3.36,2.77,1.63,0.572,1.29,1.17,0.689,0.477,0.982,1,0.727
CGTGCAAGGTCATAGGAGGTCAGTGAAGACAGAT,7.84,7.38,4.92,6.31,1.2,5.98,6.01,6.37,2.92,5.01,3.54,4.74,1.77,-0.0772,4.07,7.21,4.19,6.63,2,5.41
GCGACTGGGGCTAAGCAGGTTACCATAAGGTTGG,-0.407,-0.415,-0.836,-0.00625,-0.83,0.342,0.147,-0.288,-0.707,-0.68,0.815,0.343,-0.64,-1.34,-0.237,-0.0501,-0.222,0.266,-0.85,0.544
CTCGAAAGGTCCGTTGAGGTGAGTATACGGATAA,0.973,-0.377,-0.421,-0.34,-0.666,0.249,-0.102,0.101,-0.184,-0.198,-0.499,0.457,0.113,-0.18,-0.594,0.156,-0.14,0.322,-0.439,1.12
GCGACTGGGGCATCAGCAGGTTACCACAACTTAA,-0.0917,-0.185,-0.291,0.725,-0.793,0.935,0.922,1.13,-0.162,-0.0671,3.58,3.42,-0.499,-0.426,0.249,0.125,-0.569,0.565,-0.456,0.902
CCTATTAGTTGACCATAAGGGCATCCGAAGCTCG,0.924,0.501,0.549,0.384,0.423,0.26,0.493,0.533,-0.0651,0.145,0.225,0.238,0.764,0.611,0.73,0.903,1,0.903,1.97,1.37
CGAACGTGGGCATGAGTTGATAGCAAATGCCGAT,-0.892,-0.876,-1.04,-0.998,-1.27,-1.82,0.51,-0.55,-0.697,-0.428,-0.469,-0.859,-1.14,-1.08,-1.28,-0.855,-0.719,-1.12,-0.791,-0.401
